# This is a sample that favours compounds with a hit; in the whole collection about 4.1% have one here.
# hcDAF-12 act: H. contortus DAF-12 nuclear receptor activators, primary screen, cell-based, luminescence, HEK293, lit1-tk-luc reporter; 370,000 tested, 1.4% active; HEK293 hcDAF-12 lit1-tk-luc reporter; 0% DMSO, 100% Δ7-dafachronic acid; AID 652067, 2013; activation, % at 6.8 µM;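 active = activation above the mean of all tested compounds plus 3 SD, cut at about 5.5% in these data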;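 also: 100% = response to 3 µM Δ7-dafachronic acid high control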
# ssDAF-12 act: S. stercoralis DAF-12 nuclear receptor activators, primary screen, cell-based, luminescence, HEK293, GRIP1 co-expression, lit1-tk-luc | AID 652126, 2013 | Nuclear hormone receptor DAF-12 (Strongyloides stercoralis) | 370,000 tested, 1% active | HEK293 ssDAF-12/GRIP1 lit1-tk-luc reporter; % of 3 µM dafachronic acid response | activation, % at 6.8 µM;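 active = activation above the mean over all tested compounds plus 3 SD, cut at about 0.9% in these data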;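 also: 0% = DMSO-only wells and 100% = 3 µM delta7-dafachronic acid wells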
# hgDAF-12 ag: H. glycines DAF-12 receptor agonists, primary screen, cell-based, luminescence, HEK293, GAL4 fusion, UAS-luciferase; Nuclear hormone receptor DAF-12 (Heterodera glycines), GAL4 fusion; HEK293 GAL4-hgDAF12 UAS-luciferase reporter, agonist luminescence; normalized to butyrate control; activation, % at 6.8 µM; 370,000 tested, 1.8% active; AID 687014, 2013;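 active = activation above a cutoff set at the mean of all screened compounds plus 3 SD, cut at about 10% in these data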;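 also: 0% = DMSO wells and 100% = sodium butyrate wells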
# DAX1 inh-1: DAX1 (NR0B1) inhibitors on StAR promoter, primary screen, cell-based, luminescence, SF-1 (NR5A1), full-length DAX-1; AID 652010, 2013; HEK293T StAR-luciferase reporter, SF-1/DAX-1 repression relief; 370,000 tested, 1.1% active; inhibition, % at 6.8 µM;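 active = inhibition above the mean over all tested compounds plus 3 SD, cut at about 3.6% in these data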;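 also: 0% = DAX-1 cells with DMSO and 100% = cells lacking DAX-1 with DMSO; higher inhibition means more luminescence from relief of DAX-1 repression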
# DAX1 inh-2: DAX1 (NR0B1) inhibitors, primary screen, cell-based, HEK293, Gal4-DAX1, luciferase luminescence; inhibition, % at 6.75 µM; 340,000 tested, 0.99% active; HEK293 Gal4-DAX1 luciferase reporter;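 active = inhibition above the mean over all tested compounds plus 3 SD, cut at about 4.2% in these data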;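 also: 0% = DAX1-transfected cells with DMSO and 100% = empty-vector control cells with DMSO; inhibition shows as a rise in luminescence from relieved DAX1 repression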
# Target sequence (P51843 207-470 limits assumed): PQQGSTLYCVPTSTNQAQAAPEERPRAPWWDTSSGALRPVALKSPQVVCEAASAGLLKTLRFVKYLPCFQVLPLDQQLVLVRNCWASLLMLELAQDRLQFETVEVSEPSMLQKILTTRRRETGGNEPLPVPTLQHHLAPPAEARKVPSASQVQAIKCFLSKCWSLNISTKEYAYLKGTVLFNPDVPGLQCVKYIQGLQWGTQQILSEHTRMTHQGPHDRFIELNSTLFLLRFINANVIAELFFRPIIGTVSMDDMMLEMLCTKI
# hgDAF12 conf: H. glycines DAF-12 receptor agonists, confirmation, cell-based, luminescence, HEK293, GAL4-LBD fusion. shares compounds with hgDAF-12 ag. HEK293 GAL4-hgDAF12 luciferase reporter, agonist mode; percent of butyrate response. activation, % at 6.8 µM. 3,300 tested, 80% active. AID 743050, 2013;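 active = mean activation over triplicate wells above the hit cutoff derived from the earlier primary screen, cut at about 11% in these data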;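 also: 0% = DMSO low control and 100% = 2 mM sodium butyrate high control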
# LXR ag 2: LXR agonists, Gal4 luciferase reporter, confirmation, counter-screen for hgDAF-12 agonist project, cell-based, luminescence, HEK293, H. glycines campaign; AID 743051, 2013; activation, % at 6.8 µM; shares compounds with hgDAF-12 ag; 3,300 tested, under 10 active; 24 h;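 active = mean activation of the triplicate above a set limit carried over from the primary screen, none filed active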
# * marks the source's active call; other numbers are inactive results; . = no result given.
SMILES,hcDAF-12 act,ssDAF-12 act,hgDAF-12 ag,DAX1 inh-1,DAX1 inh-2,hgDAF12 conf,LXR ag 2
O=C(NCc1ccco1)c1cc(-c2ccc(F)cc2)on1,1.8,-0.9,16.6*,1.7,2.3,14.9*,0.3
Cc1ccc(N=Nc2c(N)nn(-c3ccccc3)c2N)cc1,2.0,0.9*,20.5*,0.7,0.0,24.7*,0.6
CC(/C=C/c1ccc(OCc2ccccc2)cc1)=N\O,6.1*,-0.7,14.1*,1.6,1.0,13.2*,0.6
CC(C)=CCC[C@H](C)C[C@@H]1Cc2[nH][nH]c(=O)c2[C@H](c2ccc(Cl)cc2)O1,0.0,-1.2,-1.9,1.0,.,.,.
c1csc(-c2nc(-c3ccc(-c4ccon4)s3)no2)c1,5.4,0.5,16.5*,2.5,3.4,17.3*,1.1
COc1ccc(-c2cc3nc(C)n(N)c(=O)c3s2)cc1,-3.7,-3.0,-9.2,-1.4,-9.2,.,.
CCCn1cnc2c(SCc3ccccn3)nc(N)nc21,0.6,-0.6,-3.0,1.0,1.4,.,.
OC(c1ccc(Cl)c(Cl)c1)c1ncc(-c2ccccc2F)[nH]1 (stereo not given),1.3,-1.1,0.2,-0.2,.,.,.
COc1cccc(CNc2nc3cc(-c4ccccc4C)sc3c(=O)n2C)c1,-1.3,-1.5,-3.1,-1.4,.,.,.
Cc1occc1C(=O)N/N=C/C(Br)=C/c1ccccc1,4.6,0.5,16.9*,3.0,0.5,14.2*,0.8
CCOC(=O)CC1COCCN1C(=O)CCc1nnc(-c2ccsc2)o1 (stereo not given),4.0,-1.1,1.9,-0.1,0.6,.,.
CC(=O)Nc1cccc(NC(=O)c2ccc(COc3ccccc3)cc2)c1,3.2,-0.1,13.4*,2.4,1.4,17.1*,0.7
O=C(O)CNC(=O)c1ccccc1NC(=O)c1ccco1,2.3,-0.8,-0.1,-0.3,-0.2,.,.
Clc1ccc(COn2nnc3ccccc32)c(Cl)c1,5.3,0.1,13.6*,4.0*,4.5*,17.9*,0.6
COc1ccccc1CNC(=O)NNC(=O)CCn1nc(C)c([N+](=O)[O-])c1C,-1.0,-1.6,-2.5,0.0,.,.,.
COC(=O)C1=CN(c2ccccc2OC)C(N)=C(C#N)C1c1cccc([N+](=O)[O-])c1 (stereo not given),-0.5,-1.2,1.3,-3.9,.,.,.
COc1cc(SC)ccc1C(=O)Nc1ccc2ncccc2c1,3.8,2.4*,15.3*,3.1,1.5,16.9*,1.1
Cc1nn(-c2ccccc2)c(N)c1N=Nc1ccc2ccccc2c1,3.4,0.6,23.4*,2.5,1.8,17.7*,0.5
CC(=O)Nc1ccc(N/C=C/C(=O)c2ccc(Cl)cc2)cc1,2.1,-1.3,2.7,0.9,-0.1,.,.
CCOC(=O)COc1ccccc1C(=O)c1cnn(-c2ccccc2)c1,4.0,0.1,13.7*,0.5,0.4,5.4,0.1
CSCC(=O)Nc1nc(-c2ccc3c(c2)OCCO3)cs1,2.1,0.1,16.6*,3.5,3.6,14.3*,0.6
CN1/C(=C\C(=O)c2cccnc2)Sc2ccccc21,2.0,-0.7,17.6*,3.3,1.4,11.5*,0.6
CCOC(=O)c1sc(NC(=O)c2ccc(CC)s2)nc1C,0.4,-0.8,6.0,1.9,0.4,.,.
Cc1ccc(-c2cc(C(=O)Nc3cc(C)ccc3O)no2)cc1,0.0,-1.4,1.9,-0.6,0.9,.,.
Cc1cccc(-c2cccc3c4c([nH]c23)[C@@H]2C[C@H](N(C)C(=O)c3ccccc3F)[C@H]([C@H](C)O)CN2CC4)c1,1.5,-1.9,-1.2,-0.3,.,.,.
SMILES,hcDAF-12 act,ssDAF-12 act,hgDAF-12 ag,DAX1 inh-1,DAX1 inh-2,hgDAF12 conf,LXR ag 2
O=C(Nc1ccccc1)OCCCc1ccccc1,-0.1,-0.7,15.6*,1.0,0.6,11.8*,0.2
CC(NC(=O)c1ccccc1NS(=O)(=O)c1ccc(CCC(=O)O)cc1)c1ccccc1 (stereo not given),0.6,-1.5,-0.1,0.7,0.4,.,.
CCCCCn1c(=O)[nH]c2cc(C(=O)O)ccc2c1=O,-1.7,-1.7,-1.6,-0.1,-0.2,.,.
CS(=O)(=O)N1N=C(c2ccc(Br)cc2)CC1c1ccc2c(c1)OCO2 (stereo not given),.,.,.,.,2.3,.,.
Cc1cc(C(=O)CSc2ncccn2)c(C)n1Cc1ccco1,5.5,0.9*,17.1*,3.5,0.5,17.6*,0.7
CCOC(=O)c1sc(=S)n(-c2cc(F)ccc2F)c1N,-1.2,-1.4,-0.7,-1.5,-0.1,.,.
Cc1cccc(N(C(=O)Nc2ccccc2)C2=NCC(C)S2)c1 (stereo not given),2.4,-0.8,14.7*,0.8,3.6,3.8,0.1
Cc1occc1C(=O)N/N=C/c1ccc2c(c1)OCO2,5.7*,0.2,15.7*,3.5,-0.7,21.4*,0.9
Cc1ccc(Nc2ncnc3ccccc23)cc1,0.3,-0.8,13.9*,1.2,0.3,10.0,0.4
Cc1ccc(NC(=O)c2cc(F)c(F)cc2Cl)nc1,1.2,-0.4,17.2*,2.9,1.3,11.1*,0.4
O=C(Nc1nc2cc3c(cc2s1)OCO3)c1ccco1,4.8,0.1,19.0*,3.5,-4.9,8.6,0.6
COC(=O)[C@]12C[C@H](CC(=O)NCc3cccc(C(F)(F)F)c3)C(=O)N(Cc3ccccc3)C1=C[C@H](COCc1ccccc1)O[C@@H]2C,-2.0,-1.1,4.8,-0.8,.,.,.
C/C(=N/N=C1/NC(=O)CC(C(=O)Nc2ccccc2)S1)c1cccs1 (stereo not given),-0.2,-1.1,13.5*,-0.1,-1.2,-0.3,-0.1
CC1CN/C(=C\C(=O)c2ccccc2)C(=O)N1 (stereo not given),1.2,-0.8,8.1,1.7,0.5,.,.
C=CCn1c(SCC(=O)Nc2ccccc2-c2ccccc2)nnc1-c1ccc(Cl)cc1,-1.0,-1.5,0.3,-0.6,.,.,.
O=C(Nc1ccc2c(c1)OCO2)OC1CCC12CCCCC2 (stereo not given),0.0,-0.4,15.4*,2.6,.,13.4*,0.4
O=C(NCCc1ccccc1)c1c(F)cccc1F,2.5,-0.1,14.2*,3.9*,0.5,12.5*,0.5
O=C(COC(=O)c1c[nH]c2ccccc12)Nc1ccccc1,1.1,-0.8,2.0,-0.1,2.5,.,.
Cc1ccc(NC(=O)Nc2cccc(F)c2)nc1,2.3,0.0,13.4*,1.1,4.8*,13.8*,0.5

# Screening results deposited in PubChem by The Scripps Research Institute Molecular Screening Center.
